# Measured values published in PubChem BioAssay AID434973 (Sanford-Burnham Center for Chemical Genomics, 2010).
# Among all 330,000 compounds or so, about 4,900 (1.5%) were called active. Only a selection was taken, and actives are over-represented in it overall. A number with no mark means an inactive call.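 The calls were made as follows: active = inhibition above about 50% at the single test dose (limit read from the data); inactive = the rest.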
# Target: Sentrin-specific protease 7 (Homo sapiens) (UniProt Q9BQF6)
# Experiment: SENP7 protease inhibitors, primary screen, biochemical, luminescence, uHTS (AID 434973);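 also: plate controls were DMSO with enzyme for no effect and no enzyme buffer wells for full effect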
# Conditions: recombinant SENP7, Z-RLRGG-aminoluciferin luminescence, 40 min; at 5 µM; stronger effect = higher value
row,Structure (SMILES),inhibition
1,COc1ccc(N=Cc2c(O)n(C)c(=O)[nH]c2=O)cc1,22.6%
2,CCOC(=O)C(O)(c1ccc(N)c(OC)c1)C(F)(F)F (stereo not given),3.48%
3,Cc1ccc(C)c(NC2=NCCCS2)c1,5.92%
4,CCOC(=O)c1c(N)n(Cc2ccccc2)c2nc3ccccc3nc12,13%
5,CN1CCN(c2cc(N3CCNCC3)ccc2[N+](=O)[O-])CC1,6.98%
6,COc1cccc(-c2nc3ccc(N4CCN(C)CC4)cc3[nH]2)c1,57.6% (active)
7,COc1cc(Cn2c(N)c(C(=O)NCc3ccco3)c3nc4ccccc4nc32)cc(OC)c1OC,80.7% (active)
8,NCC(O)c1ccc(O)cc1 (stereo not given),-7.28%
9,Cc1nc2ccc(N3CCN(C)CC3)cc2nc1C,-4.82%
10,CCOC(=O)c1c(N)n(CCN2CCOCC2)c2nc3ccccc3nc12,0.976%
